Reference: PubChem BioAssay AID1026 (Columbia University Molecular Screening Center, 2008)
Activity calls are given as the source filed them. The rule behind the calls is not given here.

These molecules were tested against Bifunctional epoxide hydrolase 2 (Homo sapiens) (UniProt P34913) (assay: sEH inhibitor concentration-response potency, dose response, biochemical, human sEH, fluorescence, Infinite200 (AID 1026)). Conditions: recombinant human sEH, fluorogenic substrate, at 0.2 µM, hits give high values.
Chain of Bifunctional epoxide hydrolase 2 (Homo sapiens) (P34913 whole entry, looked up): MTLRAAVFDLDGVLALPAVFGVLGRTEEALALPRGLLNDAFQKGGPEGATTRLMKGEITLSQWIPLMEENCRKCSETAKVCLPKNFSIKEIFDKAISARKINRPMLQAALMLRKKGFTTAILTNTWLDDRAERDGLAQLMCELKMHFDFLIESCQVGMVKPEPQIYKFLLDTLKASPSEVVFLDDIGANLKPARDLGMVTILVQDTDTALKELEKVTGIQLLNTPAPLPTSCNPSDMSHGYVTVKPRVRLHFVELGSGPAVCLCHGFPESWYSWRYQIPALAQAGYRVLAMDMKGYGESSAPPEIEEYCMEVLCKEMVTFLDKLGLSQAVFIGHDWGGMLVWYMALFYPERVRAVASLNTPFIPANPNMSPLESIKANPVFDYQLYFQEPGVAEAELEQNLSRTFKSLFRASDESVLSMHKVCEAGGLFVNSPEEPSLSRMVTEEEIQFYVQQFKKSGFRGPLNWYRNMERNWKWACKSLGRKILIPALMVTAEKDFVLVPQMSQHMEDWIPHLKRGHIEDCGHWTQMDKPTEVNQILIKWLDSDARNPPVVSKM

inhibition, inactive:
COc1ccc(OC)c(/C=N/NC(=O)c2csc3ccccc23)c1 51.1%, CC(NC(=O)CSc1nnc(-c2cccc(S(=O)(=O)N3CCCCC3)c2)o1)C12CC3CC(CC(C3)C1)C2 (stereo not given) 66%, O=C(Nc1ccc(Cc2ccncc2)cc1)C1CCC(N2C(=O)C3C4C=CC(C5CC45)C3C2=O)CC1 (stereo not given) 56.4%, COc1ccc(C2CCCN2C(=O)Nc2ccc(Cl)cc2)cc1OC (stereo not given) 71.3%, CC(=O)N1CCN(c2ccc(NC(=O)COc3ccc(Cl)cc3Cl)cc2)CC1 38.5%, O=C(N/N=C/c1ccc(O)cc1)c1csc2ccccc12 54.5%, CCC(=O)N1CCc2cc(S(=O)(=O)CCC(=O)NCCC3=CCCCC3)ccc21 40%, CCCC(=O)Nn1cnc2c(c1=O)C1(CCCCC1)Cc1ccccc1-2 71.2%, COc1ccc(NC(=O)N2CCCC(c3nc(-c4ccc(C(C)C)cc4)no3)C2)cc1 (stereo not given) 64.5%, Cc1cccc(NC(=O)Nc2cccc(Oc3c(F)c(F)c(F)c(F)c3F)c2)c1 47.7%, Cc1cc2cc(CNC(=O)NC3CCCCC3)ccc2[nH]1 60%, O=C(Nc1cccc(F)c1)NC1CCCCC1 51.9%, COc1ccc(-c2nc3cc(NC(=O)Cc4ccc(OC)c(OC)c4)ccc3o2)cc1 52.1%, O=C(NCCC1=CCCCC1)c1ccc(Cl)c(S(=O)(=O)N2CCOCC2)c1 68.1%, CCN(CCCNC(=O)C1CCN(S(=O)(=O)N2CCC3(CC2)OCCO3)CC1)c1ccccc1 53.8%
